# From the supplement of paper PMC12645437, “Orthogonal IMiD-Degron Pairs Induce Selective Protein Degradation in Cells” (ACS Chemical Biology, 2025)
# Over roughly 8,300 sequences, “log2 fold change of degron read counts, EGFP-low vs EGFP+ sorted cells (limma voom), compound-induced degradation” has its median near -1.1; the highest 2% begin near 3.2. This excerpt belongs to a sample that is enriched for the highest values.
# T1: CRBN, Q96SW2
# T1 chain: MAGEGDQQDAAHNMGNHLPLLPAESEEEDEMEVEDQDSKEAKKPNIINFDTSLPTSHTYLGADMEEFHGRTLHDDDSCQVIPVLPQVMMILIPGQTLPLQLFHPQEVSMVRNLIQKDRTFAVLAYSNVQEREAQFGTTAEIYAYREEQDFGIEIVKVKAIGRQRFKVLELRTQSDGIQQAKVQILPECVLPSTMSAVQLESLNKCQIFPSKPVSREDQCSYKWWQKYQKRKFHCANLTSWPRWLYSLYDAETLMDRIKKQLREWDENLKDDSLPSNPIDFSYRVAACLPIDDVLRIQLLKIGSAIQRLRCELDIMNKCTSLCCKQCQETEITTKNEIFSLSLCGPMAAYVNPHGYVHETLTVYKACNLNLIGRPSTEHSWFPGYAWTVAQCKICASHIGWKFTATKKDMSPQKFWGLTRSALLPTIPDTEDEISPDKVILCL
# Target: T1, CRBN, Q96SW2
# Assay: log2 fold change of degron read counts, EGFP-low vs EGFP+ sorted cells (limma voom), compound-induced degradation; higher = more compound-induced degradation of the degron-EGFP fusion; degrons are variants of IKZF1/3 zinc finger 2; compound dose not given here
# Conditions: Jurkat, 18 h
# Description: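 Pooled library of 8380 IKZF3 ZF2 degron mutants (positions 146-167 varied within the IKZF3 130-189 degron; only the varied core is printed, flanks not printed) fused to EGFP with IRES-mCherry, lentivirally expressed in Jurkat cells. mCherry+ cells were treated with one IMiD compound for 18 h (dose not stated) and FACS-sorted into EGFP-low and EGFP+ populations. Degron sequences were counted by NGS, and log2FC (EGFP-low vs EGFP+) was estimated by limma voom over 3 biological replicates.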
# [1] = compound: compound 19 (5-tert-butyl-thalidomide)
# [2] = compound: compound 22 (5-morpholino-thalidomide)
# [3] = compound: compound 33 (diphenyl IMiD analogue)
# 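Also: pooled lentiviral library of zinc finger degron-EGFP fusions in mCherry-positive Jurkat cells, FACS-sorted after compound exposure, with degron abundance counted by next-generation sequencing.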
sequence,measurement,setting,value
"FDCPICGRRFTQKGNLLRHIKL [46F_47D_49P_50I_52G_53R_54R_55F_67L_, Q9UKT9]",log2 fold change of degron read counts,[1],2.15
same,log2 fold change of degron read counts,[2],0.908
same,log2 fold change of degron read counts,[3],1.08
same,log2 fold change of degron read counts,compound: thalidomide,2.66
"LCCNQCGFHCTQKGNLLRHIKL [46L_47C_49N_50Q_52G_53F_54H_55C_67L_, Q9UKT9]",log2 fold change of degron read counts,[1],-2.15
same,log2 fold change of degron read counts,[2],-2.61
same,log2 fold change of degron read counts,[3],-1.7
same,log2 fold change of degron read counts,compound: thalidomide,-1.96
"FDCSVCGHPFTQKGNLLRHIKL [46F_47D_49S_50V_52G_53H_54P_55F_67L_, Q9UKT9]",log2 fold change of degron read counts,[1],-1.84
same,log2 fold change of degron read counts,[2],-2.36
same,log2 fold change of degron read counts,[3],-2.33
same,log2 fold change of degron read counts,compound: thalidomide,-1.9
"FKCDVCGAYFTQKGNLLRHIKL [46F_47K_49D_50V_52G_53A_54Y_55F_67L_, Q9UKT9]",log2 fold change of degron read counts,[1],-2.99
same,log2 fold change of degron read counts,[2],-3.36
same,log2 fold change of degron read counts,[3],-3.07
same,log2 fold change of degron read counts,compound: thalidomide,-2.83
"FECDVCGADFTQKGNLLRHIKL [46F_47E_49D_50V_52G_53A_54D_55F_67L_, Q9UKT9]",log2 fold change of degron read counts,[1],-3.21
same,log2 fold change of degron read counts,[2],-3.19
same,log2 fold change of degron read counts,[3],-1.99
same,log2 fold change of degron read counts,compound: thalidomide,-2.31
"FWCPICGRPFTQKGNLLRHIKL [46F_47W_49P_50I_52G_53R_54P_55F_67L_, Q9UKT9]",log2 fold change of degron read counts,[1],2.01
same,log2 fold change of degron read counts,[2],0.778
same,log2 fold change of degron read counts,[3],1.24
same,log2 fold change of degron read counts,compound: thalidomide,-0.187
"FWCPQCGAKFTQKGNLLRHIKL [46F_47W_49P_50Q_52G_53A_54K_55F_67L_, Q9UKT9]",log2 fold change of degron read counts,[1],1.29
same,log2 fold change of degron read counts,[2],2.33
same,log2 fold change of degron read counts,[3],-0.101
same,log2 fold change of degron read counts,compound: thalidomide,-0.258
"FCCEICGAQFTQKGNLLRHIKL [46F_47C_49E_50I_52G_53A_54Q_55F_67L_, Q9UKT9]",log2 fold change of degron read counts,[1],3.18
same,log2 fold change of degron read counts,[2],2.58
same,log2 fold change of degron read counts,[3],2.74
same,log2 fold change of degron read counts,compound: thalidomide,2.27
"FACEICGAQFTQKGNLLRHIKL [46F_47A_49E_50I_52G_53A_54Q_55F_67L_, Q9UKT9]",log2 fold change of degron read counts,[1],3.66
same,log2 fold change of degron read counts,[2],2.38
same,log2 fold change of degron read counts,[3],1.15
same,log2 fold change of degron read counts,compound: thalidomide,1.07
"FGCEICGAQFTQKGNLLRHIKL [46F_47G_49E_50I_52G_53A_54Q_55F_67L_, Q9UKT9]",log2 fold change of degron read counts,[1],3.48
same,log2 fold change of degron read counts,[2],2.64
same,log2 fold change of degron read counts,[3],1.18
same,log2 fold change of degron read counts,compound: thalidomide,1.14
"FKCEICGAQFTQKGNLLRHIKL [46F_47K_49E_50I_52G_53A_54Q_55F_67L_, Q9UKT9]",log2 fold change of degron read counts,[1],0.105
same,log2 fold change of degron read counts,[2],-2.17
same,log2 fold change of degron read counts,[3],-1.89
same,log2 fold change of degron read counts,compound: thalidomide,-0.0845
"FNCEICGAQFTQKGNLLRHIKL [46F_47N_49E_50I_52G_53A_54Q_55F_67L_, Q9UKT9]",log2 fold change of degron read counts,[1],2.88
same,log2 fold change of degron read counts,[2],1.44
same,log2 fold change of degron read counts,[3],0.527
same,log2 fold change of degron read counts,compound: thalidomide,0.564
"FVCEICGAQFTQKGNLLRHIKL [46F_47V_49E_50I_52G_53A_54Q_55F_67L_, Q9UKT9]",log2 fold change of degron read counts,[1],0.913
same,log2 fold change of degron read counts,[2],2.56
same,log2 fold change of degron read counts,[3],2.86
same,log2 fold change of degron read counts,compound: thalidomide,3.22
"FTCDQCGASFTQKGNLLRHIKL [46F_47T_49D_50Q_52G_53A_54S_55F_67L_, Q9UKT9]",log2 fold change of degron read counts,[1],-1.41
same,log2 fold change of degron read counts,[2],-1.1
same,log2 fold change of degron read counts,[3],-0.521
same,log2 fold change of degron read counts,compound: thalidomide,-1.39
